Here are results for one compound from PubChem BioAssay AID1053118 (Broad Institute, 2014).

Entries with a potency or affinity are not part of this list. Calls of active or inactive are those of the source.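 Rule for the calls: active = fitted half-maximal concentration for ATP signal loss at most twice the top valid dose; inconclusive = flat curve between -70 and -30%, or an invalid fit; inactive = flat within ±30%, wrong direction, or potency past limit.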

A short description of this test: HepG2 cell cytotoxicity, dose response, cytotoxicity control, cherry-picks, set 5 (AID 1053118).

`C=C1C(=O)O[C@@H]2C[C@@H](C)[C@@H]3C=CC(=O)[C@@]3(C)[C@@H](O)[C@H]12`: the compound was classed as inactive.
